# Measurements reported in PubChem BioAssay (NCATS).
# Records with an inconclusive call do not appear. Where a call stands in place of a potency, no number is given. Unmarked numbers belong to inactive results. Active and inactive are the calls of the source. Calls come from the whole dose curve; as a rule, active = well fitted curve in the direction sought with a large enough effect; inconclusive = small, poorly fitted or top-dose-only effect, or another doubt; inactive = no such curve, though single readings can be large; an effect the other way counts as inactive or inconclusive.
# Tests used:
# [1] = target: Calcium and integrin-binding protein 1 (Homo sapiens) (UniProt Q99828); test: Primary qHTS for Identification of Calcium Integrin Binding Protein 1 (CIB1) Competitor (AID 1508620);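 note: GST tagged CIB1 binding a fluorescein labelled alphaIIb integrin peptide tracer; top concentration of the series differs between compounds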
# Chain of Calcium and integrin-binding protein 1 (Homo sapiens) (Q99828 whole entry, looked up): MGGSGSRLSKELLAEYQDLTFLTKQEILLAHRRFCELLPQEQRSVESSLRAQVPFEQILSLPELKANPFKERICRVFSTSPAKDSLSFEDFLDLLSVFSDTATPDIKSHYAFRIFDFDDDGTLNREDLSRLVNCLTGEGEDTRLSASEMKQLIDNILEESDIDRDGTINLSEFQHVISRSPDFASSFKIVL
# Method in brief: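 CIB1-GST (1 uM final) and compound incubated 15 min at room temperature before adding FITC-alphaIIb peptide tracer (100 nM final). Competition for binding read by fluorescence polarization (ex 480, em 540) after another 15 min at room temperature.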
# [2] = Primary qHTS for inhibitors of nuclear receptor binding SET domain protein 2 (NSD2) in an isogenic RCH-ACV NSD2 p.E1099K mutant (9B) (AID 1645876); note: nearly all actives have a fitted effect of over 70% in size; note: potency is the fitted concentration of half-maximal effect
# [3] = Primary qHTS for inhibitors of nuclear receptor binding SET domain protein 2 (NSD2) in an RCH-ACV wild type WT cells (2C) (AID 1645877); note: nearly all actives have a fitted effect of over 70% in size; note: potency is the fitted concentration of half-maximal effect
smiles,measurement,setting,value
COC(=O)C1=COC(O[C@@H]2O[C@H](CO)[C@@H](O)[C@H](O)[C@H]2O)[C@H]2[C@@H]1[C@H](OC(=O)CCc1ccc(O)cc1)C[C@]2(C)O (some centres not stated),Potency,[1],inactive
same,Potency,[2],inactive
same,Potency,[3],inactive
C/C(=C\C=C\C(C)C1CCC2(C)C3CCC4C(C)(C)C(=O)CCC45CC35CCC12C)C(=O)O (configuration not stated),Potency,[1],inactive
same,Potency,[2],inactive
same,Potency,[3],inactive
NC1CCCCN(c2c(F)cc3c(=O)c(C(=O)O)cn(C4CC4)c3c2Cl)C1 (configuration not stated),Potency,[1],inactive
same,Potency,[2],inactive
same,Potency,[3],inactive
CC(C)=CCC/C(C)=C/CO[C@@H]1O[C@H](CO)[C@@H](O)[C@H](O)[C@H]1O,Potency,[1],inactive
same,Potency,[2],inactive
same,Potency,[3],inactive
COC(=O)/C=C/C12COC(C)(C)C1C(O)C(OC(C)=O)C1(C)C2CCC2(C)C(c3ccoc3)OC(=O)C3OC321 (configuration not stated),Potency,[1],inactive
same,Potency,[2],inactive
same,Potency,[3],inactive
CC(C)O[C@@H]1O[C@H](CO)[C@@H](O)[C@H](O)[C@H]1O,Potency,[1],inactive
same,Potency,[2],inactive
same,Potency,[3],inactive
C[C@H](NC(=O)CCc1nc2ccccc2c(=O)[nH]1)c1ccccc1,Potency,[1],inactive
same,Potency,[2],inactive
same,Potency,[3],inactive
OCCc1ccc(O[C@@H]2O[C@H](CO)[C@@H](O)[C@H](O)[C@H]2O)cc1,Potency,[1],inactive
same,Potency,[2],inactive
same,Potency,[3],inactive
COc1ccc(CN2C(=O)C(=O)c3cc(S(=O)(=O)N4CCC[C@H]4COc4cccnc4)ccc32)cc1,Potency,[1],inactive
same,Potency,[2],inactive
same,Potency,[3],inactive
O=C(OC[C@@]1(O)CO[C@@H](O[C@H]2[C@H](Oc3ccc(O)cc3)O[C@H](CO)[C@@H](O)[C@@H]2O)[C@@H]1O)c1ccc(O)cc1,Potency,[1],inactive
same,Potency,[2],inactive
same,Potency,[3],inactive
COC(=O)c1ccccc1O[C@@H]1O[C@H](CO)[C@@H](O)[C@H](O)[C@H]1O[C@@H]1O[C@@H](C)[C@H](O)[C@@H](O)[C@H]1O,Potency,[1],inactive
same,Potency,[2],inactive
same,Potency,[3],inactive
C[C@@H]1N[C@H]2N(C1=O)c1ccccc1[C@@]2(O)C[C@@H]1C(=O)N[C@@H](C)c2nc3ccccc3c(=O)n21,Potency,[1],inactive
same,Potency,[2],inactive
same,Potency,[3],inactive
C[C@@H]1O[C@@H](O[C@@H]2[C@@H](O)[C@@H](O[C@]3(CO)O[C@H](CO)[C@@H](O)[C@@H]3OC(=O)/C=C/c3ccc(O)cc3)O[C@H](CO)[C@H]2OC(=O)/C=C/c2ccc(O)cc2)[C@H](O)[C@H](O)[C@H]1O[C@@H]1O[C@@H](C)[C@H](O[C@@H]2OC[C@](O)(CO)[C@H]2O)[C@@H](O)[C@H]1O,Potency,[1],inactive
same,outcome,[2],inactive [at 9.23 µM]
same,"activity change, negative = cell killing",[3],1.71% [at 9.23 µM]
CCC(O)C(C)C1CCC(C(C)C(=O)O)O1 (configuration not stated),Potency,[1],inactive
same,Potency,[2],inactive
same,Potency,[3],inactive
CNC(=O)c1ccccc1Nc1nc(Nc2ccc3c(c2OC)CCC[C@@H](N2CCN(CCO)CC2)C3)ncc1Cl,Potency,[1],inactive
same,Potency,[2],6.61 µM (active)
same,Potency,[3],6.61 µM (active)
C=CCC1=C[C@]2(OC)[C@H](C)[C@@H](c3ccc(O)c(OC)c3)O[C@]2(OC)CC1=O,Potency,[1],inactive
same,Potency,[2],inactive
same,Potency,[3],inactive
CC(=O)O[C@H]1[C@H](O[C@H]2[C@@H]3C=CO[C@@H](O[C@@H]4O[C@H](CO)[C@@H](O)[C@H](O)[C@H]4O)[C@@H]3[C@@]3(CO)O[C@@H]23)O[C@@H](C)[C@H](OC(=O)/C=C/c2ccccc2)[C@H]1OC(=O)/C=C/c1ccccc1,Potency,[1],inactive
same,outcome,[2],inactive [at 9.23 µM]
same,outcome,[3],inactive [at 9.23 µM]
C[C@]1(CO)CCC[C@]2(C)C3=C(CCC12)COC3 (some centres not stated),Potency,[1],inactive
same,Potency,[2],inactive
same,Potency,[3],inactive
COC(=O)CC(O)C1OC(c2ccccc2)C(O)C1O (configuration not stated),Potency,[1],inactive
same,Potency,[2],inactive
same,Potency,[3],inactive
COc1ccc(/C=C/C(=O)O[C@@H]2[C@@H](O)[C@H](C)O[C@@H](O[C@H]3[C@@H]4C=CO[C@@H](O[C@H]5O[C@@H](CO)[C@H](O)[C@@H](O)[C@@H]5O)[C@@H]4[C@@]4(CO)O[C@@H]34)[C@@H]2OC(C)=O)cc1,Potency,[1],inactive
same,Potency,[2],inactive
same,Potency,[3],inactive
CCCOC(c1cc2nccc(C(=O)O)c2[nH]1)c1ccccc1Cl (configuration not stated),Potency,[1],inactive
same,Potency,[2],inactive
same,Potency,[3],inactive
CC1(C)CC[C@]2(C(=O)O[C@@H]3O[C@H](CO[C@@H]4O[C@H](CO)[C@@H](O)[C@H](O)[C@H]4O[C@@H]4O[C@H](CO)[C@@H](O)[C@H](O)[C@H]4O)[C@@H](O)[C@H](O[C@@H]4O[C@H](CO)[C@@H](O)[C@H](O)[C@H]4O)[C@H]3O)CC[C@]3(C)C(=CCC4[C@@]5(C)CC[C@@H](O)[C@@](C)(C(=O)O[C@@H]6O[C@H](CO)[C@@H](O)[C@H](O)[C@H]6O)C5CC[C@]43C)[C@@H]2C1 (some centres not stated),"activity change, negative = inhibition",[1],-1.15% [at 12.4 µM]
same,outcome,[2],inactive [at 9.23 µM]
same,outcome,[3],inactive [at 9.23 µM]
COc1cc2c(cc1OC)[C@@H]1[C@H](O)[C@@H](OC)C=C3CCN(C2)[C@H]31,Potency,[1],inactive
same,Potency,[2],4.5 µM (active)
same,Potency,[3],4.5 µM (active)
C/C1=C\CC[C@]2(C)O[C@@H]2[C@H](O)[C@H](C(C)C)[C@H](OC(=O)/C=C/c2ccccc2)C1,Potency,[1],inactive
same,Potency,[2],inactive
same,Potency,[3],inactive
Nc1nc2c(ncn2[C@@H]2O[C@H](CO)[C@@H](O)[C@H]2O)c(=O)[nH]1,Potency,[1],inactive
same,Potency,[2],inactive
same,Potency,[3],inactive
CC12CCC(C(OC3OC(COC4OCC(O)(CO)C4O)C(O)C(O)C3O)C1)C(C)(C)O2 (configuration not stated),Potency,[1],inactive
same,Potency,[2],inactive
same,Potency,[3],inactive
CO[C@@H](C)Cn1c(=O)n(C)c2cnc3ccc(-c4cncc(C(C)(C)O)c4)cc3c21,Potency,[1],inactive
same,Potency,[2],0.166 µM (active)
same,Potency,[3],0.166 µM (active)
C/C=C/C1=CC2=C(CO1)C(=O)C(C)(O)C(OC(=O)c1c(C)cc(OC)cc1O)C2 (configuration not stated),Potency,[1],inactive
same,Potency,[2],16 µM (active)
same,Potency,[3],4.5 µM (active)
O=C1NC(Cc2ccccc2)C(=O)N2CCCC12 (configuration not stated),Potency,[1],inactive
same,Potency,[2],inactive
same,Potency,[3],inactive
CC(C)c1cc(C(=O)N2CC[C@H](NC(=O)C3CC3)C2)n[nH]1,Potency,[1],inactive
same,Potency,[2],inactive
same,Potency,[3],inactive
COC(=O)C1=CO[C@@H](O[C@@H]2O[C@H](CO)[C@@H](O)[C@H](O)[C@H]2O)[C@@H]2[C@@](C)(O)[C@@H](OC(=O)/C=C/c3ccc(O)cc3)C[C@]12O,Potency,[1],inactive
same,Potency,[2],inactive
same,Potency,[3],inactive
O=C(O)c1cn(C2CC2)c2cc(N3C[C@@H]4C[C@H]3CN4)c(F)cc2c1=O,Potency,[1],inactive
same,Potency,[2],inactive
same,Potency,[3],inactive
C=C(C)C1CCC2(C(=O)O)CCC3(C(=O)O)C(CCC4C5(C)CCC(O)C(C)(C(=O)O)C5CCC43C)C12 (configuration not stated),Potency,[1],inactive
same,Potency,[2],inactive
same,Potency,[3],inactive
CC(C)=CCC[C@](C)(O)[C@H]1CC[C@]2(C)[C@@H]1[C@H](O)CC1[C@@]3(C)CC[C@H](O)C(C)(C)[C@@H]3[C@@H](O[C@@H]3O[C@H](CO)[C@@H](O)[C@H](O)[C@H]3O[C@@H]3O[C@H](CO)[C@@H](O)[C@H](O)[C@H]3O)C[C@]12C (some centres not stated),Potency,[1],inactive
same,Potency,[2],inactive
same,Potency,[3],inactive
O=C(O)C(O[C@@H]1O[C@H](CO[C@@H]2O[C@H](CO)[C@@H](O)[C@H](O)[C@H]2O)[C@@H](O)[C@H](O)[C@H]1O)c1ccccc1 (some centres not stated),Potency,[1],inactive
same,Potency,[2],inactive
same,Potency,[3],inactive
CC1=C(C(=O)O)/C(=C/CO[C@@H]2O[C@H](COC(=O)/C=C/c3ccc(O)cc3)[C@@H](O)[C@H](O)[C@H]2O)C(O)C1 (some centres not stated),Potency,[1],inactive
same,Potency,[2],inactive
same,Potency,[3],inactive
C[C@@H]1CC[C@]2(C(=O)O[C@@H]3O[C@H](CO)[C@@H](O)[C@H](O)[C@H]3O)CC[C@]3(C)C(=CCC4[C@@]5(C)C[C@@H](O)[C@H](O)[C@@](C)(C(=O)O[C@H]6[C@H](O)C[C@@]7(C)C(CC[C@]8(C)C7CC=C7[C@H]9[C@](C(=O)O[C@@H]%10O[C@H](CO)[C@@H](O)[C@H](O)[C@H]%10O)(CC[C@@H](C)[C@@]9(C)O)CC[C@]78C)[C@@]6(CO)C(=O)O)C5CC[C@]43C)[C@@H]2[C@]1(C)O (some centres not stated),"activity change, negative = inhibition",[1],3.8% [at 12.4 µM]
same,outcome,[2],inactive [at 9.23 µM]
same,"activity change, negative = cell killing",[3],0.118% [at 9.23 µM]
COC1CC(OC2CCC3(C)C(=CCC4C3C(OC(C)=O)C(OC(=O)/C=C/c3ccccc3)C3(C)C(C(C)O)CCC43O)C2)OC(C)C1OC1CC(OC)C(OC2OC(C)C(OC3OC(CO)C(O)C(O)C3O)C(OC)C2O)C(C)O1 (configuration not stated),"activity change, negative = inhibition",[1],-8.58% [at 12.4 µM]
same,"activity change, negative = viability loss",[2],-12.2% [at 9.23 µM]
same,"activity change, negative = cell killing",[3],-17.6% [at 9.23 µM]
CC1=CC2/C=C(\C)CC[C@@H](O)[C@@H](O)[C@@H]3O[C@@H]3C(=O)[C@]23C(=O)N[C@@H](CC(C)C)[C@@H]3[C@@H]1C (some centres not stated),Potency,[1],inactive
same,Potency,[2],inactive
same,Potency,[3],inactive
CC(=O)OC1C(O)C2C(C)C3=CC(=O)OC3(O)CC2C2(C)CCCC(C)(CO)C12 (configuration not stated),Potency,[1],inactive
same,Potency,[2],inactive
same,Potency,[3],inactive
CC(C)C(N)C(=O)OCCOCn1cnc2c(=O)[nH]c(N)nc21 (configuration not stated),Potency,[1],inactive
same,Potency,[2],inactive
same,Potency,[3],inactive
COc1c/c(=C2\C=c3ccccc3=N2)[nH]/c1=C\c1[nH]c(C)cc1C,Potency,[1],inactive
same,Potency,[2],5.78 µM (active)
same,Potency,[3],4.59 µM (active)
CC(C)=CCC[C@](C)(O[C@@H]1O[C@H](CO)[C@@H](O)[C@H](O)[C@H]1O)[C@H]1CC[C@]2(C)[C@@H]1[C@H](O)CC1[C@@]3(C)CC[C@H](O)C(C)(C)C3[C@@H](O[C@@H]3O[C@H](CO)[C@@H](O)[C@H](O)[C@H]3O[C@@H]3OC[C@@H](O)[C@H](O)[C@H]3O)C[C@]12C (some centres not stated),Potency,[1],inactive
same,"activity change, negative = viability loss",[2],-22.1% [at 9.23 µM]
same,"activity change, negative = cell killing",[3],-29.2% [at 9.23 µM]
COc1ccc(/C=C/C(=O)O[C@@H]2[C@@H](O)[C@@H](O)[C@H](O[C@@H]3C=C(CO)[C@H]4[C@H](O[C@@H]5O[C@H](CO)[C@@H](O)[C@H](O)[C@H]5O)OC=C[C@H]43)O[C@H]2C)cc1O,Potency,[1],inactive
same,Potency,[2],inactive
same,Potency,[3],inactive
